# Measured values reported in ChEMBL document CHEMBL2218924, “A broad activity screen in support of a chemogenomic map for kinase signalling research and drug discovery” (Biochem J, 2013).
# Legend:
# [1] = target: Tyrosine-protein kinase SYK (Homo sapiens) (UniProt P43405); conditions: at 10 µM
# [2] = target: T1, Mitogen-activated protein kinase kinase kinase 7 (Homo sapiens) (UniProt O43318); conditions: at 1 µM
# T1 sequence (whole entry): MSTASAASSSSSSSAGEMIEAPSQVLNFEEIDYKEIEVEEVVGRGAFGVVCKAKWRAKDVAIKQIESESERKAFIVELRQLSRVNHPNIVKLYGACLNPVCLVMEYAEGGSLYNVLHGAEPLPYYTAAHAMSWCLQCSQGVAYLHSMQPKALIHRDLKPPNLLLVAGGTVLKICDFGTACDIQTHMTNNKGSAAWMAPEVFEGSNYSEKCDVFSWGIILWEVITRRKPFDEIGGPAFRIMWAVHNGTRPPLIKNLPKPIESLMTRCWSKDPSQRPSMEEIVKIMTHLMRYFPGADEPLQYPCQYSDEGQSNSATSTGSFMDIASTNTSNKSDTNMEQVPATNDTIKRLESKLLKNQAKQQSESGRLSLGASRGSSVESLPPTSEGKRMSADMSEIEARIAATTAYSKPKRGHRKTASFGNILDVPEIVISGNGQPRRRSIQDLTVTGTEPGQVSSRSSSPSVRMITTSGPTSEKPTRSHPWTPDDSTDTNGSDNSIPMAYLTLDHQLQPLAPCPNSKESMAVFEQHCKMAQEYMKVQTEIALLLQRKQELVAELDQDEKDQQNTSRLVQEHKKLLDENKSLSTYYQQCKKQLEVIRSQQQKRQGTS
# [3] = target: T1, Mitogen-activated protein kinase kinase kinase 7 (Homo sapiens); conditions: at 10 µM
# [4] = target: T2, Serine/threonine-protein kinase TAO1 (Homo sapiens) (UniProt Q7L7X3); conditions: at 1 µM
# T2 sequence (whole entry): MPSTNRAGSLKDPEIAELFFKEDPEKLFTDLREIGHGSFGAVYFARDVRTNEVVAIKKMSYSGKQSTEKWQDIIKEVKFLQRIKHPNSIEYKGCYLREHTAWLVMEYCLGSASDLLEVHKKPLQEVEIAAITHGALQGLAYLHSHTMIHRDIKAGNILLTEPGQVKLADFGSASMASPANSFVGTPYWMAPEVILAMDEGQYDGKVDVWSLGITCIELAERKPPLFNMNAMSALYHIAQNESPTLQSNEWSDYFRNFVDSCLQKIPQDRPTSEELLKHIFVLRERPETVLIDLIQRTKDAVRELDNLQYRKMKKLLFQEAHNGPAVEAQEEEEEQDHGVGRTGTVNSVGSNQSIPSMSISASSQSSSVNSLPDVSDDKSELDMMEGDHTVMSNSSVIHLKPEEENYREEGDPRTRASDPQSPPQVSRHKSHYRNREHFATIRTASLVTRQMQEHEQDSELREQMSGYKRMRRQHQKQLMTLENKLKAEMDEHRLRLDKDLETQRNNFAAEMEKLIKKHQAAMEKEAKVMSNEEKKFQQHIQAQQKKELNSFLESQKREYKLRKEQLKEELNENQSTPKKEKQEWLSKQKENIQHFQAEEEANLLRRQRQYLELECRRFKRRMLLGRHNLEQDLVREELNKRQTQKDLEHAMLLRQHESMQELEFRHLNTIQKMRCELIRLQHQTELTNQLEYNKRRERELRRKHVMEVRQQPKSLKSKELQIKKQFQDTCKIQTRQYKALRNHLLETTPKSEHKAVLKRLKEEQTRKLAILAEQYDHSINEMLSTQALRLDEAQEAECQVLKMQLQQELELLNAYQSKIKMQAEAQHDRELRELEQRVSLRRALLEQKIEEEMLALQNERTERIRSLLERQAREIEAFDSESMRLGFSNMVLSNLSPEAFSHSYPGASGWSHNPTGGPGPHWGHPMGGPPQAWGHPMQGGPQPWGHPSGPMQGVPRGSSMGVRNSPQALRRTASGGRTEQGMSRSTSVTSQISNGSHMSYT
# [5] = target: T2, Serine/threonine-protein kinase TAO1 (Homo sapiens); conditions: at 10 µM
# [6] = target: T3, Serine/threonine-protein kinase TAO2 (Homo sapiens) (UniProt Q9UL54); conditions: at 1 µM
# T3 sequence (whole entry): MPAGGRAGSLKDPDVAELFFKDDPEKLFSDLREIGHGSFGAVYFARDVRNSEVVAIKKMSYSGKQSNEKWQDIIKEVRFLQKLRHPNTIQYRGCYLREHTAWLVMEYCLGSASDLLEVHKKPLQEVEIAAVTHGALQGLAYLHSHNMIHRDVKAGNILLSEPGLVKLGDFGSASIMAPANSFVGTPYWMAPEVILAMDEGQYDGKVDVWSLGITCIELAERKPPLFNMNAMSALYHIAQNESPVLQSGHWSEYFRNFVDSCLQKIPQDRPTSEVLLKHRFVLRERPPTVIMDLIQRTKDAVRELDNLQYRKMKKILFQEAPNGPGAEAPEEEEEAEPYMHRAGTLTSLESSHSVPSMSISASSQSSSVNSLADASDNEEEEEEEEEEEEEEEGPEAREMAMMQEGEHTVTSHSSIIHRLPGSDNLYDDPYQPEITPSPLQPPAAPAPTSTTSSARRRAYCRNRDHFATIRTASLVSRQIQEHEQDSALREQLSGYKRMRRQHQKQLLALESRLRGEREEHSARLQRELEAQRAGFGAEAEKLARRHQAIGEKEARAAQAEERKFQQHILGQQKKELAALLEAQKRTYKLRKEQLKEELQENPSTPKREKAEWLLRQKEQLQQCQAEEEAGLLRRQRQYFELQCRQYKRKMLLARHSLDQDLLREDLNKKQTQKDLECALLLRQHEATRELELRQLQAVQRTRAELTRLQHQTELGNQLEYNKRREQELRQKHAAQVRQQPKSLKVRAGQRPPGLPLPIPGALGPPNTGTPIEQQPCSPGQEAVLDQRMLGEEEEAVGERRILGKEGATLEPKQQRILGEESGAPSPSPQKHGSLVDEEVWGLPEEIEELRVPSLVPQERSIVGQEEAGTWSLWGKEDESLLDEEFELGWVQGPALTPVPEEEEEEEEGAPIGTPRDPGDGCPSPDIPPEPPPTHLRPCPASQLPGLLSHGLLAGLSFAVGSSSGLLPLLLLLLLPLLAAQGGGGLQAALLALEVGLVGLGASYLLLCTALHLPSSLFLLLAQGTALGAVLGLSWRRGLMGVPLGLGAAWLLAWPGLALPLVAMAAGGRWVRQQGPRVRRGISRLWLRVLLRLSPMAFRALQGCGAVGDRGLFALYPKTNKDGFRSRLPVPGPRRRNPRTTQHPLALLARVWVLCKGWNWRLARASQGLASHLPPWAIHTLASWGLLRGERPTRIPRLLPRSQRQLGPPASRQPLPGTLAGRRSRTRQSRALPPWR
# [7] = target: T3, Serine/threonine-protein kinase TAO2 (Homo sapiens); conditions: at 10 µM
# [8] = target: T4, Serine/threonine-protein kinase TAO3 (Homo sapiens) (UniProt Q9H2K8); conditions: at 1 µM
# T4 sequence (whole entry): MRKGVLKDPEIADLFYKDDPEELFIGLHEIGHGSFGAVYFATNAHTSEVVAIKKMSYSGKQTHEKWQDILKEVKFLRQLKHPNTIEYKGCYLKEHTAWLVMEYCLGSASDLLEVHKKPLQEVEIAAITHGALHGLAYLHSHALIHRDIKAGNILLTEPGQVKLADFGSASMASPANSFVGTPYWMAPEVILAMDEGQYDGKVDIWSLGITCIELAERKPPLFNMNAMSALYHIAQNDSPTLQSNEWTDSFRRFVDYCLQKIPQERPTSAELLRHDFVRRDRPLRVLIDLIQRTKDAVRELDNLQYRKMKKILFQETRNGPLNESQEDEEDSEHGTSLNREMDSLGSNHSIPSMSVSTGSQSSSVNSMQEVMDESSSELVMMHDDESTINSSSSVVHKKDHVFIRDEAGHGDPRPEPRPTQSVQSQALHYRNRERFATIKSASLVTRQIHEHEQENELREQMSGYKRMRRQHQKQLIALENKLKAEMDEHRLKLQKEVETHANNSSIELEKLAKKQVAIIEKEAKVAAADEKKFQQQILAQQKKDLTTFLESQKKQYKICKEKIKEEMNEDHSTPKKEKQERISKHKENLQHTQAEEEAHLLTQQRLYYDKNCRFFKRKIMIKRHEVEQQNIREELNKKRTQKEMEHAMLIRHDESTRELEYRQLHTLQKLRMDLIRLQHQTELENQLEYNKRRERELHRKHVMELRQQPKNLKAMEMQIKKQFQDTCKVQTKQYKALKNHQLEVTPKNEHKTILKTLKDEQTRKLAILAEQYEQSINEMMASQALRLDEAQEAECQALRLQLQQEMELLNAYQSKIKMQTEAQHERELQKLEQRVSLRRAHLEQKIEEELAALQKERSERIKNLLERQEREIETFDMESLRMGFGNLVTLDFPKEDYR
smiles,measurement,setting,value
CN(C)S(=O)(=O)c1ccc2c(c1)/C(=C/c1cc3c([nH]1)CCCC3)C(=O)N2,residual activity,[1],96%
same,residual activity,[2],100%
same,residual activity,[3],92%
same,residual activity,[4],37%
same,residual activity,[5],56%
same,residual activity,[6],93%
same,residual activity,[7],87%
same,residual activity,[8],89%
